Assay results as given in ChEMBL document CHEMBL3988442, “University of Dundee, Small-Polar-MMV Screening Library” (2021).
Values joined by “and” are separate entries in the source; they are usually repeats but may differ in a detail not shown here. Equal entries are not always repeated. Screen size: about 34,000 compounds; about 290 (0.85%) showed an effect of 50% or more. This is one part of a sample in which strong results are shown more often than they occur.

Tested on: Plasmodium falciparum
Experiment: Plasmodium falciparum sporozoite viability assay
Assay type: functional, organism-based
Set-up: scale not given: in the data most compounds retested in dose-response had high values

Row | Compound | Percent Effect [%] | Percent Effect (10 mM as filed; unlikely as a test dose)
1 | Cc1nc(-c2ccsc2)sc1C(=O)N1CCn2c(C)nnc2C1 | 4.116 | 
2 | c1ccc2sc(N3CCC4(CCCN4Cc4ncc[nH]4)CC3)nc2c1 |  | 21.32% and 38.1%
3 | Cc1n[nH]c(C)c1-c1cnc(CC2CCN(C)C2)cn1 (configuration not stated) | -7.497 | 
4 | CC(C)Oc1ccc2c(NC(=O)[C@H](C)O)nn(CC(F)(F)F)c2c1 |  | -22.23% and -11.46%
5 | CN(C)CCN(C)c1cc(N2CCN(c3ccccn3)CC2)ncn1 | -8.534 | 
6 | CC(C)(C)n1ncc2c1CCCC2NCc1ccsc1 (configuration not stated) |  | 82.25% and 82.56%
7 | CNS(=O)(=O)Cc1cccc(CNC(=O)Nc2cn[nH]c2)c1 | 3.105 | 
8 | CCn1c(N)nc2cc(C(=O)NCc3ccccc3Cl)cnc21 |  | -6% and 9.799% and 1.435%
9 | Cc1ccnc(NC(=O)c2[nH]nc(C(C)C)c2Br)c1 |  | 109% and 104.4% and 105.9%
10 | COc1ccc(CN2CCN(C(C)=O)CC3(CC(=O)N(C)C3)C2)cc1.O=C(O)C(F)(F)F (configuration not stated) | 6.785 | 
11 | Cc1cc(C)n(CC2CN(Cc3ccccn3)CCO2)n1 (configuration not stated) | 1.241 | 
12 | COc1cccc(Nc2nc(-c3ccncc3)nc3c2CNCC3)c1.Cl | 6.202 | 
13 | COc1ccc2cc(C3CN(C(=O)COC(C)C)CCO3)ccc2c1 (configuration not stated) |  | 38.96% and 58.61% and 49.31%
14 | CCN1CCN(c2ccc(CNC(=O)Cc3c(C)noc3C)cn2)CC1 | 9.727 | 
15 | CN(C)c1ccc(C(=O)N2CCC(c3cc4ncccc4[nH]3)CC2)cc1 | -1.989 | 
16 | Cc1nccn1C1CCCN(C(=O)c2sccc2-n2cnnn2)C1 (configuration not stated) | -0.2931 | 
17 | Cc1nn(CC(C)C)c(N(C)C)c1CNCc1cccnc1N(C)C | 0 | 
18 | COCCOc1ccc(F)cc1NCc1nc2ccccc2n1C |  | 8.05% and -7.699% and 5.859%
19 | CN(C)c1nc2c(c(N3CCc4ccccc4C3)n1)CCNC2 | 6.667 | 
20 | CCN1CCCC1CNCc1cc2ccccc2[nH]c1=O (configuration not stated) | 24.74 | 
21 | O=C(C1CCOC1)N1C[C@H]2CN(Cc3cccc(F)c3)C(=O)[C@H]2C1 (some centres not stated) | 12.32 | 
22 | COc1ccc2cc(C3CN(C(=O)N(C)C)CCO3)ccc2c1 (configuration not stated) |  | 102.8% and 105.3% and 102%
23 | COc1ccc(S(=O)(=O)N2CCN(C)c3ncccc3C2)cc1.O=C(O)C(F)(F)F | 6.245 | 

Row | Compound | Percent Effect [%] | Percent Effect (10 mM as filed; unlikely as a test dose)
24 | Cc1ccc(C(=O)NCC(O)c2cccc(F)c2)c(=O)[nH]1 (configuration not stated) | -4.578 | 
25 | COc1ccc(-n2ncc3c2NC(=O)CSC3C(C)C)cc1 (configuration not stated) | -10.71 | 
26 | CCN1CCN(C(C)CNC(=O)Nc2nnc(C)s2)CC1 (configuration not stated) | -9.257 | 
27 | Cc1cc(Nc2ccccn2)nc(C2CCCN(CCO)C2)n1.O=CO (configuration not stated) | 9.991 | 
28 | CCn1ccc(C(=O)N2CCOC(c3nc(-c4cccs4)no3)C2)n1 (configuration not stated) |  | -10.26% and 14.68% and 1.172%
29 | O=C(Nc1ccc(N2CCCC2)nc1)N1CCc2ccccc2C1 |  | 79.37% and 82.46% and 84.57%
30 | CCC(=O)N1CCCC(C(=O)c2cnn(-c3ccc(F)cc3)c2N)C1 (configuration not stated) |  | 46.01% and 80.8% and 57.02%
31 | O=C(O)c1cc(S(=O)(=O)Nc2ccc(F)c(Cl)c2)cc2c1OCCO2 | 12.45 | 
32 | COc1ccc(-c2ccc(C3CNCCO3)nc2)cc1.Cl (configuration not stated) |  | 82.18% and 93.08% and 86.88%
33 | COc1ccccc1-n1cc(C(=O)NCCCn2nc(C)nc2C)cn1 | 3.022 | 
34 | O[C@H]1CN(CCOc2ccc(F)cc2)CC[C@@]12CCCO2 |  | 66.45% and 84.39% and 80.81%
35 | Cc1nccn1C1CCCN(C(=O)c2ccc(-n3cccn3)nc2)C1 (configuration not stated) | -4.8 | 
36 | CS(=O)(=O)NCc1cn2c(n1)CN(C(=O)c1ccc[nH]1)CC2 | -21.11 | 
37 | CC(=O)N1N=C(c2ccccc2)OC1C(=O)NCCc1ccc(C)cc1 (configuration not stated) | -14.76 | 
38 | O=C(c1cc(Cl)c[nH]1)N(CCCO)Cc1cccnc1 | -9.649 | 
39 | CCc1ocnc1C(=O)N1CCCC1c1noc(C(C)C)n1 (configuration not stated) | -5.615 | 
40 | CCN(CC1CCOC1)C(=O)c1ccccc1S(=O)(=O)CC (configuration not stated) | 6.872 | 
41 | COc1ccc(-c2noc(-c3ccc(N4CCC[C@H]4CO)nc3)n2)cc1 |  | 49.77% and 66.78% and 41.57%
42 | Cc1nc(-c2nc(C(=O)N3CCOCC3)c3ccccn23)cn1C(C)C |  | 54.88% and 55.7%
43 | c1csc(-c2noc(CN3CCCCC3Cn3cccn3)n2)c1 (configuration not stated) |  | 24.36% and 19.77% and 16.14%
44 | OCC1CCCCN1c1ccc(-c2nc(-c3ccccc3F)no2)cn1 (configuration not stated) |  | 104% and 108.6% and 106.3%
45 | COCCOc1ccc(S(=O)(=O)Nc2cccc(O)c2F)cc1C |  | 65.91% and 54.13%
46 | Cc1c[nH]nc1C1CN(Cc2cnn(-c3ccccc3C(=O)O)c2)C1 | -1.554 | 

Row | Compound | Percent Effect [%] | Percent Effect (10 mM as filed; unlikely as a test dose)
47 | CCn1cnnc1C1CCN(C(=O)COCCc2ccccc2)CC1 |  | -3.699% and -24.35% and -22.69%
48 | COc1ccc(-c2ccnc(C3CCNCC3)c2)cc1.Cl | 12.14 | 
49 | N#Cc1c(C2CCOC2)cc(-c2ccc(N3CCCCC3)cc2)nc1N (configuration not stated) |  | 29.44% and 63.96% and 52.39%
50 | Cc1nccc(-c2cccc(-c3ccn(CC4CCNC4)n3)c2)n1 (configuration not stated) |  | -3.675% and -28.15% and -23.4%
51 | Cc1cc(C)n(CC2CN(Cc3nc4ccccc4s3)CCO2)n1 (configuration not stated) |  | 66.96% and 52.93% and 45.91%
52 | NC(=O)c1cc(C2CCCN(CCOCC3CC3)C2)n[nH]1 (configuration not stated) | -0.5536 | 
53 | c1csc(-c2noc(CN3CCc4cncnc4C3)n2)c1 |  | 24.87% and 17.34% and 36.23%
54 | Cc1cc(OCC(=O)N2CCCC(c3noc(C(C)C)n3)C2)no1 (configuration not stated) | 2.432 | 
55 | CCCc1cc(CNC(=O)C2CCOc3ccccc3C2)on1 (configuration not stated) | 10.71 | 
56 | Cn1cnc2c1CCN(Cc1csc(-c3ccc(F)cc3)n1)C2 |  | -9.047% and 9.476% and -2.391%
57 | Cn1nc(C2CNCCO2)cc1CCOc1ccc(C(F)(F)F)cc1 (configuration not stated) | 8.847 | 
58 | CCOC(=O)[C@@H]1[C@@H](O)C(=O)N(C)C12CCN(C(=O)c1ccco1)CC2 | 7.177 | 
59 | Cl.Cn1cc([C@@H]2CN(S(=O)(=O)c3cccs3)C[C@H]2N)c2ccncc21 | -0.5895 | 
60 | COC(=O)[C@@H]1CN(C(=O)c2cscn2)C[C@H]1c1ccc(OC)cc1 | 5.827 | 
61 | O=C(O)c1ccc(=O)n(CC(c2ccc(Cl)cc2)N2CCOCC2)c1 (configuration not stated) | 5.86 | 
62 | CN1CCCC1c1ccnc(C(=O)N(C)C2CCCCC2)c1 (configuration not stated) | 7.615 | 
63 | CC(C)C(=O)N1CCN(Cc2csc(-c3ccccn3)n2)CC1 |  | 63.59% and 62.99% and 41.75%
64 | O=C(O)[C@@H]1CCN(C(=O)Cc2ccccn2)[C@@H]1c1ccc(F)cc1 | 2.558 | 
65 | Nc1nccnc1CC1CCCN(Cc2cccc3[nH]ccc23)C1 (configuration not stated) | 4.859 | 
66 | CC(C)c1nc(CN2CCN(Cc3ccccn3)CC2)cs1 | 0 | 
67 | c1ccc2nc(N3CCOC(Cn4cccn4)C3)cnc2c1 (configuration not stated) | 7.131 | 
68 | CCn1cc(CN2CCCN(C(=O)c3ccccc3OC)CC2)cn1 | 5.544 | 
69 | CN1CCOC(CNC(=O)CCCOc2cccc(F)c2)C1 (configuration not stated) |  | 7.848% and 7.883% and 5.332%

Row | Compound | Percent Effect [%] | Percent Effect (10 mM as filed; unlikely as a test dose)
70 | COc1ncccc1NC(=O)C1CC1 | 5.184 | 
71 | CNC(=O)c1cn[nH]c1C1CCCN1C(=O)c1cccnc1 (configuration not stated) | 6.523 | 
72 | Cc1cc(N2CCC(c3n[nH]c4nccnc34)CC2)ncn1 | 7.584 | 
73 | CCOC[C@H]1CC[C@H]2[C@H](CCN2C(=O)c2cnccn2)O1 | 7.105 | 
74 | CCOC(=O)c1ccc(NC(=O)Cn2cc(I)cn2)cc1 |  | -22.37% and -20.15% and -13.35%
75 | Cc1ccc(Nc2nccc(C3CCN(C(=O)CN)C3)n2)nc1.Cl (configuration not stated) |  | 81.99% and 45.72% and 74.53%
76 | OC1CCCOC12CCN(CCCOc1ccccc1F)CC2 (configuration not stated) | 2.153 | 
77 | CC(=O)NCCC(=O)NCc1cc(Br)ccc1OC(F)F | -22.55 | 
78 | CC(C)c1nc2c(n1C)CCN(Cc1nc(-c3ccsc3)no1)C2 |  | 73.25% and 58.56% and 70.51%
79 | CC(O)CN1CCN(C(=O)CCOc2ccccc2F)CC1 (configuration not stated) |  | 8.088% and -8.879% and -8.774%
80 | Cc1ccc(CNC2CCCc3c2cnn3Cc2ccccc2)s1.Cl (configuration not stated) | -20.07 | 
81 | Cc1n[nH]c(C2CN(C(=O)c3cc4c(s3)CCCC4)CCO2)n1 (configuration not stated) |  | 11.47% and -8.902% and 7.352%
82 | COCc1noc(-c2ccc(N3CCCCC3COC)nc2)n1 (configuration not stated) |  | 46.38% and 65.96% and 53.91%
83 | COc1ccc(C2CNCCN2C(=O)c2cccc3ncccc23)cc1 (configuration not stated) | 4.068 | 
84 | O=C(CCn1cccn1)NS(=O)(=O)N1CCCc2ccccc21 |  | 88.08% and 94.17% and 83.19%
85 | CC/N=c1\nc(NCC)nc2n1C(O)(Nc1cccc(C)c1C)CS2 (configuration not stated) |  | -13.62% and 2.28%
86 | CSc1cc2c(cc1NC(=O)NCc1ccncc1)OCCO2 |  | -14.95% and -16.58%
87 | NC(=O)CC1CCN(C(=O)NCc2ccc(-c3ccn[nH]3)cc2)CC1 | 2.866 | 
88 | CC(C)(C)n1ncc2c1CCCC2NCc1ccc2c(c1)CCO2 (configuration not stated) |  | 65.53% and 54.34%
89 | CCC(=O)N1CCCC(c2nc(N(C)C)ncc2-c2ccc(F)cc2)C1 (configuration not stated) | 2.091 | 
90 | CC(C)N(C)S(=O)(=O)c1ccc2c(c1)CCN(C(=O)c1cnccn1)C2 | -1.97 | 
91 | CN(CC(=O)NCc1ccco1)Cc1nc2c(s1)CCCC2 |  | 18.7% and 19.42%
92 | O=C(O)C(F)(F)F.O=C(O)C(F)(F)F.c1ccc(CN2CCC3(CC2)CCN(c2ccccn2)C3)nc1 | 11.38 | 
